# Measurements reported in PubChem BioAssay AID651812 (National Center for Advancing Translational Sciences (NCATS), 2012).
# Out of some 2,100 compounds screened, about 650 (31%) were called active. Inconclusive results (about 16%) are left out. The list shows a part of the results. A number with no mark means an inactive call. Calls follow the shape of the dose curve; as a rule, active = well fitted inhibition curve with a large enough effect; inconclusive = small, poorly fitted or top-dose-only effect; inactive = flat fitted curve, though single readings scatter.
# Test: qHTS for inhibitors of Vif-A3G interactions: Cherry picks; also: nearly all actives have a fitted effect of over 80% in size; as to activity, negative = fluorescence increase: % of control where 0% means no effect
# Conditions: HeLa A3G-eYFP + Vif (tagged APOBEC3G with the HIV-1 protein that degrades it), 24 h; Potency: eYFP fluorescence increase; series mostly up to 36.9 µM; activity, negative = fluorescence increase: at the top concentration
# From the text: The recent discovery and characterization of host restriction factors, which provide a potent defense to invading retroviruses, has provided new targets for antiviral drug development. APOBEC3G (A3G) and APOBEC3F (A3F) are potent cytidine deaminases that block HIV-1 replication; HIV-1 expresses the Vif protein, which counteracts A3G and A3F by binding to them and inducing their proteasomal degradation. The Vif-A3G and Vif-A3F interactions provide two potential targets for development of small molecules which can interfere with the ability of Vif to degrade A3G or A3F. […] To identify inhibitors that can interfere with Vif mediated degradation of A3G and A3F, we have developed Hela cell lines that stably express A3G or A3F tagged with eYFP at the C-terminal end (A3G-eYFP or A3F-eYFP, respectively) and Vif. In the absence of an inhibitor, Vif induces degradation of A3G-eYFP and A3F-eYFP, and the cells are not fluorescent. In the presence of an inhibitor, it is expected that Vif will be unable to degrade A3G-eYFP and/or A3F-eYFP, resulting in an increase in yellow fluorescence. In this assay, Vif A3G was screened against the cherry picks ordered from the MLSMR. NIH Chemical Genomics Center [NCGC] NIH Molecular Libraries Probe Centers Network [MLPCN] MLPCN Grant: MH093245 Assay Submitter (PI): Vinay Pathak, National Cancer Institute
# A3G-Vif cells were harvested from T225 flask and resuspended in phenol free OPTI-MEM medium with 5% FBS. Then 5 uL of 140,000 cells/mL resuspended cells was dispensed into each well of low base Aurora COC 1,536-well plates (black walled, clear bottom) using a Multidrop Combi dispenser. After overnight culture at 37 deg C with 5% CO2, a total of 23 nL of compounds at 5 selected concentrations from the NPC or positive control (2 mM stock of MG132) in DMSO was transferred to each well of the assay plate using a pintool (Kalypsys, San Diego, CA), and the plates were further incubated at 37 deg C with 5% CO2 for 24 hours. After that, the plates were measured on Acumen Explorer (TTP Lab Tech). The fluorescence was detected by 488 nm/Ex and […].
# Potency is read from the fitted curve at half-maximal effect.
SMILES,"activity, negative = fluorescence increase",Potency
CN(C)c1ccc(/C=C/c2ccncc2)cc1,,20.6 µM (active)
CC(=O)Nc1sc2c(c1-c1nc3ccccc3s1)CCN(C(C)C)C2,,18.4 µM (active)
Fc1ccc(CNc2nc3ccccc3n3nnnc23)cc1,,16.4 µM (active)
ClCc1nc2ccccc2n1Cc1ccccc1,,16.4 µM (active)
N#CC1=C(N)C(C#N)(C#N)[C@H](c2ccoc2)[C@H]2CN(Cc3ccccc3)CC=C12,-15.3%,
COc1cc(OC)cc(C(=O)Nc2ccccc2C(=O)NC2CC2)c1,-10.4%,
COc1ccc(NC(=O)c2sc3nc(-c4ccc(OC)cc4)cc(C(F)(F)F)c3c2N)cc1,,0.731 µM (active)
COc1ccc(/C=N/NC(=O)c2[nH]nc3c2CCc2ccccc2-3)cc1OC,-16.8%,
CCN(CC)C(=O)c1ccc(/C=C/c2c[nH]c3ccccc23)[n+](C)c1,,18.4 µM (active)
COc1ccc(C(=O)NC(=S)NCc2cccnc2)cc1Cl,10.5% [at 46.1 µM],
Cc1cccc(N2CCN(C(=O)c3cccc(N4CCCC4=O)c3)C(C)C2)c1 (stereo not drawn),-3.43%,
CN(C)c1ccc(/C=C/c2cc(/C=C/c3ccc(N(C)C)cc3)c3ccccc3n2)cc1,,6.51 µM (active)
COc1cc(/C=C(/C#N)c2nc3ccccc3[nH]2)ccc1OCC(=O)Nc1ccccc1C(C)C,,16.4 µM (active)
COc1ccc(/C=N/NC(=O)c2ccccc2Cl)cc1CSc1nc2ccccc2s1,-9.1%,
CCc1ccc2c(c1)NC(=O)C2(C)Cc1ccccc1Cl (stereo not drawn),-1.62%,
COc1ccc(OC)c(C2C=C(c3ccc(C)c(C)c3)Nc3nnnn32)c1 (stereo not drawn),-0.067%,
CC(=O)c1cccc(-c2ccnc3c2CC(C(=O)NCC2CC2)O3)c1 (stereo not drawn),-3.12%,
COc1ccc(/C=N/NC(=O)c2cc3c(OC)ccc(OC)c3[nH]2)cc1O,-7.72%,
CN(C)c1ccc(/C=N/NC(=O)c2ccccc2Cl)cc1,3.19%,
Cc1ccc2nc(NC(=O)CN(C)S(=O)(=O)c3cccc4nsnc34)sc2c1,-2.5%,
CC(=O)Nc1cccc(-c2ccnc3c2CC(C(=O)Nc2ccc4c(c2)OCO4)O3)c1 (stereo not drawn),-7.38%,
COc1ccc(NC(=O)C2Cc3c(-c4cccc(C(C)=O)c4)ccnc3O2)cc1 (stereo not drawn),-8.31%,

SMILES,"activity, negative = fluorescence increase",Potency
CCC(C)Sc1cccc(-c2nc3cc(C)ccn3c2NC2CCCCC2)c1 (stereo not drawn),10.8% [at 46.1 µM],
CC(=O)Nc1ccc(CC(=O)NCCC(c2ccccc2)c2ccccc2)cc1,-6.14%,
CC(NC(=O)/C(C#N)=C/c1ccc([N+](=O)[O-])o1)c1ccccc1 (stereo not drawn),,16.4 µM (active)
Cc1ccc(-c2nc3ncccc3o2)cc1NC(=O)c1ccc([N+](=O)[O-])o1,0.107% [at 46.1 µM],
CCC(=O)OCc1cnc(C)c2oc(=O)c(C(=O)Nc3ccccc3C(F)(F)F)cc12,1.85% [at 46.1 µM],
Cc1cc(C)c2cc3c(N)c(C(=O)Nc4c(C)[nH]c(=O)[nH]c4=O)sc3nc2c1,,18.4 µM (active)
COCCNC(=S)N/N=C(\C)c1ccc(OC(F)F)cc1,-1.7% [at 46.1 µM],
COc1ccccc1NS(=O)(=O)c1cc([N+](=O)[O-])ccc1N/N=C/c1c[nH]c2ccccc12,,16.4 µM (active)
COc1ccc(N(C)S(=O)(=O)c2cccc3cccnc23)c(OC)c1,2.33%,
O=C(CSc1nc2ccc(Nc3nc(N4CCOCC4)nc(N4CCOCC4)n3)cc2s1)Nc1ccccc1F,,5.8 µM (active)
CCn1cc2nc(SCC(=O)Nc3ccc(C)cc3C)n(Cc3ccc(C)cc3)c(=O)c2n1,-5.28% [at 46.1 µM],
CC#Cc1cc2c(cc1O)CCC1C2CCC2(C)C(O)CCC12 (stereo not drawn),-0.688%,
O=c1[nH]c(/C=C/c2cccc3ccccc23)nc2ccccc12,,18.4 µM (active)
CN(C)/C=N/C1=C(C#N)C(c2cccs2)c2ccc3ccccc3c2O1 (stereo not drawn),-4.1%,
O=C1NC(=Nc2ccc(O)cc2)S/C1=C/c1ccco1,0.269%,
c1ccc(-c2nccc(-c3ccc4c(c3)OCO4)n2)cc1,-0.239%,
NC(=O)c1ccc(Cn2c(C(=O)c3cc(Cl)c(N)c(Cl)c3)c3ccccc3[n+]2[O-])cc1,-3.16%,
O=C(COC(=O)c1ccc(NS(=O)(=O)c2cccs2)cc1O)NCc1ccccc1,-9.24%,
CCOC(=O)c1cccc(NC(=O)N2CC=C(c3c[nH]c4ccccc34)CC2)c1,3.24% [at 46.1 µM],
Cc1cc(-c2ccccc2)nc(N/N=C/c2ccccc2F)n1,4.5% [at 46.1 µM],
CCN(CC)c1ccc(NC(=O)c2cccc(F)c2)c(C)c1,-9.15%,
CCOC(=O)c1c(Nc2ccc(Cl)cc2)sc(/C=C2\C=Nc3ccccc32)c1O,,13 µM (active)

SMILES,"activity, negative = fluorescence increase",Potency
CCCN1CCc2c(sc(NC(=O)c3ccc(S(=O)(=O)N(C)c4ccccc4)cc3)c2C(=O)NC)C1,,18.4 µM (active)
CC1=C/C(=C\C=C(C#N)C#N)N(C)c2ccccc21,,2.59 µM (active)
Cc1ccc(C(=O)O)cc1Nc1nc2ccccc2n2nnnc12,-17.3% [at 46.1 µM],
O=[N+]([O-])c1ccccc1S(=O)(=O)Nc1ccc(-c2ccc(N3CCOCC3)nn2)cc1,,23.1 µM (active)
CCOC(=O)CN1C(=O)S/C(=C/c2ccc(N3CCCCC3)o2)C1=O,,5.8 µM (active)
CCOc1ccc2nc(N3C(=O)/C(=C/c4ccc(Cl)cc4)NC3=S)sc2c1,,11.6 µM (active)
C/C(=N/NC(N)=S)c1ccc(Br)s1,4.29% [at 46.1 µM],
CCN(CC)c1nc(C)c(C(=S)Nc2cc([N+](=O)[O-])ccc2Cl)s1,7.74% [at 46.1 µM],
CCN(CC)CCCNc1ccc2ncn3c4ccc(O)cc4c(=O)c1c23,,18.4 µM (active)
Cc1ccc2[nH]c(C(=O)NN=C3CCCCC3)c(-c3ccccc3)c2c1,0.458%,
COc1ccc2nc(NC(=S)NC(=O)c3ccco3)sc2c1,-2.19% [at 46.1 µM],
Cn1c(=O)c(N)c2c3c(c(Br)ccc31)C(=O)c1ccccc1-2,,2.91 µM (active)
O=C(CN1c2cccc3cccc(c23)S1(=O)=O)Nc1ccc(S(=O)(=O)N2CCOCC2)cc1,-4.13% [at 46.1 µM],
O=C(CSc1ccccc1)Nc1nc2ccccc2[nH]1,-8.99%,
CC1=NOC(=O)/C1=C\c1ccc(-c2ccc(Br)cc2)o1,-8.38%,
N#CC1=C(N)Oc2cc(N)ccc2C1c1ccccc1 (stereo not drawn),-1.01%,
CCN(CC)c1ccc(/C=C/c2cc(-c3ccccc3)c3ccccc3n2)cc1,,11.2 µM (active)
COc1ccc2c(c1)/C(=C\c1cccc(/C=C3/C(=O)Nc4ccc(OC)cc43)n1)C(=O)N2,0.897%,
Cc1cc(NC(=O)/C(C#N)=C/c2ccc(-c3ccc(SC(F)F)cc3)o2)n(-c2ccccc2)n1,,10.3 µM (active)
CC(=O)Nc1cc(-c2ccccc2CN(C)C)cn2c(-c3ccc(C(C)=O)cc3)cnc12,-11.7%,
O=C1S/C(=C/c2ccc(N3CCOCC3)o2)C(=O)N1Cc1ccc(F)cc1,,2.8 µM (active)
COCCNC(=O)C(=O)Nc1ccc2c(c1)N(S(=O)(=O)c1cccs1)CCC2,-0.781%,

SMILES,"activity, negative = fluorescence increase",Potency
CC[n+]1ccccc1/C=C/c1ccc(N(C)C)cc1,,18.4 µM (active)
O=C(Nc1cc(=O)[nH]c(=O)[nH]1)c1cc(Cl)ccc1Cl,-6.68%,
CC1(C)Cc2c(sc3ncnc(NNC(=S)NCc4ccccc4)c23)CO1,-6.55%,
CN(C)c1ccc(Nc2nc3ccccc3n3nnnc23)cc1,-25.5% [at 46.1 µM],
Cc1ccc2[nH]c3c(c2c1)CN(C(=O)CN1CC(C)OC(C)C1)CC3 (stereo not drawn),-22.7%,
COc1ccc(C(=O)/C=C/Nc2ccc([N+](=O)[O-])cc2C)c(OC)c1,,11.6 µM (active)
CCCCNc1c(-c2ccc(SC3CCCCC3)cc2)nc2cnccn12,,2.8 µM (active)
O=C1c2cccc3c(N4CCCCC4)ccc(c23)C(=O)N1c1cccc(O)c1,-14.5% [at 46.1 µM],
CO/N=C/c1ccc(OC)c(Oc2nc(OC)cc(OC)n2)c1,-8.03%,
CN1CCc2c(sc3c2C(=O)NC(c2ccc(-c4ccc(Cl)cc4)o2)N3)C1 (stereo not drawn),,11.6 µM (active)
COc1ccc(C(=O)C(C)[n+]2ccc(C)c3ccccc32)cc1[N+](=O)[O-] (stereo not drawn),2.06%,
COC(=O)c1ccc(Oc2cc(C)nc(SC)n2)cc1,-10.7%,
COc1ccc(-n2nnnc2S(=O)(=O)Cc2ccc(C(=O)O)cc2)cc1,0.257%,
COc1ccc(-c2cc3ccccc3oc2=O)cc1NC(=S)NC(=O)c1ccc2c(c1)OCCO2,-29.6% [at 46.1 µM],
O=C(O)c1ccc(NS(=O)(=O)c2cccc(C(=O)Nc3ccccc3[N+](=O)[O-])c2)cc1,-3.19%,
COc1ccc(C(C)(O)c2nc(-c3ccccc3OC)cs2)cc1 (stereo not drawn),-6.82%,
O=C(c1[nH]c(C(F)(F)F)nc1-c1ccccc1)N1CCN(c2ccccc2)CC1,-8.65%,
S=C(Nc1ccccc1)N1CCn2c1nc1ccccc12,-1.43%,
COc1cccc(C2=CC(c3ccccc3)n3nnnc3N2)c1 (stereo not drawn),-0.672%,
CC(C)(C)c1ccc(C(=O)C[n+]2cccc3cc(Cl)ccc32)cc1,,20.6 µM (active)
O=S(=O)(Nc1ccc(C(O)(C(F)(F)F)C(F)(F)F)cc1)c1ccc(Cl)c2nonc12,-7.19%,
CC(/C=N/NC(=O)c1cc(-c2ccc3ccccc3c2)n[nH]1)=C\c1ccco1,-19.6%,

SMILES,"activity, negative = fluorescence increase",Potency
COc1cc(/C=C2/SC(=S)N(Cc3ccccc3)C2=O)cc(OC)c1O,-23.4%,
CSc1ccccc1NC(=O)COC(=O)/C=C/c1ccco1,-3.36% [at 46.1 µM],
COc1ccc(S(=O)(=O)Nc2cccc(-c3ccc4nncn4n3)c2)cc1F,-6.71%,
Clc1ccc(/C=N/NC2=Nc3cccc4cccc2c34)cc1,,18.4 µM (active)
O=C(NCCc1ccccc1Cl)c1ccc(Cn2c(=O)c3cccn3c3cccnc32)cc1,,18.4 µM (active)
CCOC(=O)C1C(=O)C=C(/C=C/c2ccc(N(C)C)cc2)CC1c1ccccc1 (stereo not drawn),,6.51 µM (active)
COc1cccc(-c2ccc3c(N)c(C(=O)c4ccc(Br)cc4)sc3n2)c1,,16.4 µM (active)
COC(=O)C1=C(C)NC2=C(C(=O)CC(c3cccs3)C2)C1c1ccsc1 (stereo not drawn),0.506%,
CCOc1cc(/C=C(/C#N)C(=O)Nc2ccc(O)cc2)cc(Br)c1O,,15.8 µM (active)
COc1cccc2nccc(/C=C/c3ccc(N(C)C)cc3)c12,,20.6 µM (active)
CCN(CC)c1ccc(/C=C/C(=O)c2ccc(Br)cc2)cc1,,25.9 µM (active)
S=c1[nH]nc(-c2cccnc2)n1/N=C/C(Cl)=C\c1ccccc1,-14.4%,
CCCOC(=O)/C(=C\c1ccc([N+](=O)[O-])o1)NC(=O)c1ccccc1,2.95% [at 46.1 µM],
Cn1ccnc1Sc1nc2ccccc2nc1NS(=O)(=O)c1ccccc1,9.44% [at 46.1 µM],
COc1ccccc1-c1cc(C(=O)NN)[nH]n1,2.82%,
CCCCN1C(=O)/C(=C2/Sc3ccccc3N2C)S/C1=N\c1ncn[nH]1,,18.4 µM (active)
COC1=C/C(=C/c2c(N)n3nc(-c4ccc(C)cc4)sc3nc2=O)C=CC1=O,,14.6 µM (active)
Cc1ccccc1N1C(=O)c2cccc3c(N(C)CCO)ccc(c23)C1=O,,20.6 µM (active)
CC(=O)Nc1cccc(-c2ccnc3c2CC(C(=O)Nc2cccc(N(C)C)c2)O3)c1 (stereo not drawn),-3.68%,
Cc1cc(N2CCCC2)ccc1/C=C1/C(=O)N(C)C(=S)N1C,,18.4 µM (active)
